We go through 13 compounds from PubChem BioAssay (Tox21).

Values joined by “and” are separate entries in the source; they are usually repeats but may differ in a detail not shown here. Identical values can stand only once. Values without a mark were called inactive. Inconclusive results are not listed. Active and inactive are the calls of the source. Calls follow the shape of the dose curve; as a rule, active = well fitted curve in the direction sought with a large enough effect in the repeat runs; inconclusive = weak or mixed curves; inactive = no such curve, though single readings can be large; an effect the other way counts as inactive or inconclusive.

Assay [1] is described as follows: qHTS RealTime-Glo MT Cell Viability Assay in HEK293 cells - 16 hour (AID 1224872). Also: nearly all actives have a fitted effect of over 50% in size. Also: potency is read from the fitted curve at half-maximal effect. Put shortly:
(§1)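 Assay medium contained NanoLuc luciferase plus cell-permeant prosubstrate, added with HEK293 cells at 600 cells/well. After 5 h at 37 C/5% CO2 compounds were added; plates stayed at 37 C for 40 h with serial luminescence reads.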

The nature of assay [2]: qHTS RealTime-Glo MT Cell Viability Assay in HepG2 cells - 8 hour (AID 1224873). Also: nearly all actives have a fitted effect of over 55% in size. Also: potency is read from the fitted curve at half-maximal effect. Put shortly:
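HepG2 cells (600/well) mixed with RealTime-Glo MT reagent, settled 5 h at 37 C/5% CO2 before compound addition. Nonlytic NanoLuc luminescence from viable-cell prosubstrate reduction read repeatedly during 40 h treatment at 37 C.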
(In general: Quantitative high-throughput screening tests each substance at several concentrations.)

Assay [3] in a line: qHTS RealTime-Glo MT Cell Viability Assay in HEK293 cells - 40 hour (AID 1224874). Also: nearly all actives have a fitted effect of over 50% in size. Also: potency is read from the fitted curve at half-maximal effect. Conditions: RealTime-Glo luminescence; max response: stronger effect = lower value. Put shortly:
(§2)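 HEK293 + NanoLuc + prosubstrate, 600 cells/well; 5 h, 37 C/5% CO2; compound 23 nL in DMSO by pintool; 37 C; luminescence read at 0, 8, 16, 24, 32 and 40 h time points.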

Assay [4] in a line: qHTS RealTime-Glo MT Cell Viability Assay in HepG2 cells - 32 hour (AID 1224877). Also: nearly all actives have a fitted effect of over 55% in size. Also: potency is read from the fitted curve at half-maximal effect. The procedure, abridged: (§3)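 qHTS, HepG2, 600 cells/well, RealTime-Glo (NanoLuc + prosubstrate) added with cells; 5 h preincubation; DMSO compound addition; 37 C; luminescence at 0/8/16/24/32/40 h.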
The nature of assay [5]: qHTS RealTime-Glo MT Cell Viability Assay in HEK293 cells - 0 hour (AID 1224880). Also: nearly all actives have a fitted effect of over 45% in size. Also: potency is read from the fitted curve at half-maximal effect. Put shortly:
as §2

Assay [6] in a line: A CellTox Green Cytotoxicity Assay to monitor cytotoxicity in HepG2 cells - 0 hour (AID 1224882). Also: nearly all actives have a fitted effect of over 35% in size. Put shortly:
(§4)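 Measurements at 0, 8, 16, 24, 32 and 40 h of treatment captured CellTox Green fluorescence in HepG2 cells that had been co-plated with reagent and preincubated 5 h at 37 C/5% CO2.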

The nature of assay [7]: A CellTox Green Cytotoxicity Assay to monitor cytotoxicity in HEK293 cells - 8 hour (AID 1224884). Also: nearly all actives have a fitted effect of over 35% in size. Also: potency is read from the fitted curve at half-maximal effect. The procedure, abridged:
(§5)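 Tox21 screen in HEK293: membrane-impermeant cyanine dye fluoresces on binding dead-cell DNA; compound pinned 5 h post-seeding, plates held at 37 C, signal read repeatedly through 40 h.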

A short description of assay [8]: qHTS RealTime-Glo MT Cell Viability Assay in HepG2 cells - 16 hour (AID 1224885). Also: nearly all actives have a fitted effect of over 50% in size. Also: potency is read from the fitted curve at half-maximal effect. Put shortly:
as §3

A short description of assay [9]: qHTS RealTime-Glo MT Cell Viability Assay in HEK293 cells - 24 hour (AID 1224886). Also: nearly all actives have a fitted effect of over 50% in size. Also: potency is read from the fitted curve at half-maximal effect. Put shortly: as §1
Assay [10] can be described thus: qHTS RealTime-Glo MT Cell Viability Assay in HEK293 cells - 8 hour (AID 1224887). Also: nearly all actives have a fitted effect of over 50% in size. Also: potency is read from the fitted curve at half-maximal effect. Put shortly: as §2
Assay [11] is described as follows: A CellTox Green Cytotoxicity Assay to monitor cytotoxicity in HEK293 cells - 24 hour (AID 1224875). Also: nearly all actives have a fitted effect of over 45% in size. Also: potency is read from the fitted curve at half-maximal effect. The procedure, abridged: as §5
The nature of assay [12]: A CellTox Green Cytotoxicity Assay to monitor cytotoxicity in HepG2 cells - 16 hour (AID 1224876). Also: nearly all actives have a fitted effect of over 45% in size. Also: potency is read from the fitted curve at half-maximal effect. The procedure, abridged: as §4
The nature of assay [13]: A CellTox Green Cytotoxicity Assay to monitor cytotoxicity in HepG2 cells - 40 hour (AID 1224879). Also: nearly all actives have a fitted effect of over 40% in size. Also: potency is read from the fitted curve at half-maximal effect. Put shortly:
as §4

Assay [14] is described as follows: A CellTox Green Cytotoxicity Assay to monitor cytotoxicity in HEK293 cells - 32 hour (AID 1224881). Also: nearly all actives have a fitted effect of over 40% in size. Also: potency is read from the fitted curve at half-maximal effect. Put shortly: as §5
Assay [15] is described as follows: A CellTox Green Cytotoxicity Assay to monitor cytotoxicity in HepG2 cells - 32 hour (AID 1224883). Also: nearly all actives have a fitted effect of over 50% in size. Also: potency is read from the fitted curve at half-maximal effect. Put shortly: as §4
Assay [16] can be described thus: A CellTox Green Cytotoxicity Assay to monitor cytotoxicity in HEK293 cells - 16 hour (AID 1224888). Also: nearly all actives have a fitted effect of over 35% in size. Also: potency is read from the fitted curve at half-maximal effect. Put shortly:
as §5

The nature of assay [17]: qHTS RealTime-Glo MT Cell Viability Assay in HepG2 cells - 0 hour (AID 1224889). Also: nearly all actives have a fitted effect of over 50% in size. Put shortly: as §3
A short description of assay [18]: A CellTox Green Cytotoxicity Assay to monitor cytotoxicity in HepG2 cells - 8 hour (AID 1224890). Also: nearly all actives have a fitted effect of over 45% in size. Also: potency is read from the fitted curve at half-maximal effect. The procedure, abridged:
as §4

Assay [19] in a line: qHTS assay to identify small molecule antagonists of the estrogen receptor alpha (ER-alpha) signaling pathway using the BG1 cell line in the presence of 0.1 nM 17-beta-estradiol - cell viability counter screen (AID 1259241). Also: nearly all actives have a fitted effect of over 40% in size. Also: potency is read from the fitted curve at half-maximal effect. The procedure, abridged:
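Cytotoxicity counter-screen: live-cell protease activity measured by fluorescence (30 min reagent step) in the same wells. Cells were VM7Luc4E2 with endogenous ER-alpha and ERE-driven luciferase, treated 22 hr at 37C alongside 0.1 nM 17beta-estradiol final.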

A short description of assay [20]: A CellTox Green Cytotoxicity Assay to monitor cytotoxicity in HepG2 cells - 24 hour (AID 1224878). Also: nearly all actives have a fitted effect of over 45% in size. Also: potency is read from the fitted curve at half-maximal effect. Put shortly: as §4
% is scaled to controls: 0 for no effect and ±100 for the full control effect.

Take `CCc1cc(Cc2cc(CC)cc(C(C)(C)C)c2O)c(O)c(C(C)(C)C)c1`: the Potency in assay [1] is 13.8 µM (active); in assay [2], 49 µM (active); in assay [3], 21.9 µM (active); in assay [4] it was 49 µM (active); in assay [8], 49 µM (active); in [9], 15.5 µM (active). In addition, in assay [10], the Potency was 13.8 µM (active). For the same compound, the Potency entry in assay [5], in assay [6] and in assay [7] was “inactive” throughout.

In the case of `CC(C)n1nc(-c2cc3cc(O)ccc3[nH]2)c2c(N)ncnc21`, the Potency in [1] is 0.477 µM (active); in assay [3], 0.19 µM (active); in [13] it was 23.9 µM (active); in assay [15] it was 23.9 µM (active); in assay [9], 0.301 µM (active). Moreover, the Potency entry in assay [2], in [11], in [12], in assay [5], in [14] and in assay [6] was “inactive” each time. The Potency result in assay [7], in [8], in assay [16], in assay [17] and in [18] was “inactive” each time.

Consider `CNc1ccc(O)cc1`, for which the Potency in [1] was 13.8 µM (active); in [2], 48.9 µM (active); in assay [3] it was 12.3 µM (active); in assay [13] it was 48.9 µM (active); in assay [5], 17.3 µM (active); in [14], 12.3 µM (active). The Potency in assay [15] was 54.8 µM (active); in [8] it was 48.9 µM (active); in assay [9], 12.3 µM (active); in [10] it was 15.5 µM (active); in [19], 21.6 µM (active). For the same compound, the Potency result in [6] and in [16] was “inactive” in each case.

As for `Cc1cc(O)c(C(C)(C)C)cc1C(C)(C)C`, the Potency in assay [1] is 19.5 µM (active); in [2], 38.9 µM (active); in [11], 24.5 µM (active); in assay [12] it was 21.9 µM (active); in [4], 43.6 µM (active); in [20], 21.9 µM (active). For the same compound, the Potency is 24.5 µM (active) in assay [13]; 24.5 µM (active) in assay [15]; 19.5 µM (active) in assay [7]; 43.6 µM (active) in assay [8]; 19.5 µM (active) in assay [9]; 13.8 µM (active) in assay [10]. For the same compound, the results for the Potency in assay [16] and in [18] were 34.7 µM (active) and 24.5 µM (active), respectively. Besides, the Potency result in [5], in [6], in assay [17] and in assay [19] was “inactive” each time.

As to `O=C1C=CC(=O)N1`, the Potency in assay [1] was 15.9 µM (active); in assay [2] it was 44.8 µM (active); in assay [11], 20 µM (active); in assay [12], 25.2 µM (active); in [4] it was 22.5 µM (active); in assay [20], 20 µM (active). Moreover, the Potency in assay [13] is 17.8 µM (active); in assay [14], 17.8 µM (active); in assay [15], 20 µM (active); in [8], 25.2 µM (active); in assay [9], 12.6 µM (active); in assay [10] it was 15.9 µM (active). Further, the Potency is 22.5 µM (active) in assay [16], 50.3 µM (active) in [18] and 55.9 µM (active) in assay [19]. Moreover, the Potency entry in assay [5], in assay [6] and in assay [17] was “inactive” each time.

`C1CCCC1`: the Potency result in assay [1], in assay [2], in [11], in assay [12], in assay [4] and in [20] was “inactive” in each case. The Potency entry in assay [13], in assay [5], in assay [14], in assay [6], in assay [15] and in [7] was “inactive” throughout. In addition, the Potency result in assay [8], in [9], in [10], in assay [16], in [17] and in assay [18] was “inactive” throughout.

On to `CCCCC(CC)COC(=O)c1ccccc1C(=O)O` (stereo not drawn), for which the Potency result in [1], in assay [2], in assay [11], in assay [12], in assay [4] and in assay [20] was “inactive” each time. The Potency result in [13], in assay [5], in [14], in assay [6], in [15] and in assay [8] was “inactive” each time. Further, the Potency entry in assay [10], in [16], in assay [18] and in assay [19] was “inactive” each time.

Regarding `CCCCCCCCCCCCCCCC(=O)OC[C@H](O)[C@H]1OC(=O)C(O)=C1O`, the Potency result in assay [1], in assay [2], in assay [12], in assay [4], in assay [20] and in [13] was “inactive” throughout. In addition, the Potency entry in assay [6], in assay [15], in assay [8], in assay [9], in assay [10] and in assay [17] was “inactive” in each case. The Potency result in [18] is “inactive”. The max response in assay [3] is -4.9%.

In the case of `Clc1ccc(C(Cn2ccnc2)OCc2ccc(Sc3ccccc3)cc2)c(Cl)c1` (stereo not drawn), the Potency result in assay [1], in [2], in [11], in [12], in assay [4] and in assay [20] was “inactive” each time. The Potency entry in [13], in [5], in assay [14], in assay [6], in [15] and in assay [7] was “inactive” in each case. Besides, the Potency entry in assay [8], in [9], in assay [10], in [16], in [17] and in assay [18] was “inactive” each time. Moreover, the Potency entry in assay [19] is “inactive”.

On to `C=C(C)C(=O)OCC[N+](C)(C)C`, for which the Potency result in assay [1], in assay [2], in [12], in [4], in assay [20] and in [13] was “inactive” each time. For the same compound, the Potency entry in [5], in assay [6], in assay [15], in assay [7], in assay [8] and in assay [9] was “inactive” in each case. Besides, the Potency result in assay [10], in [16], in assay [17], in [18] and in assay [19] was “inactive” throughout. Moreover, in assay [3], the max response is -0.113%.

Regarding `C[C@H](CCC(=O)O)[C@H]1CC[C@H]2[C@@H]3CC[C@@H]4C[C@H](O)CC[C@]4(C)[C@H]3CC[C@]12C`, the Potency result in assay [1], in assay [2], in assay [11], in assay [4], in [5] and in assay [14] was “inactive” each time. For the same compound, the Potency result in [6], in assay [7], in assay [8], in assay [9], in assay [10] and in assay [16] was “inactive” in each case. For the same compound, the Potency entry in assay [17], in assay [18] and in assay [19] was “inactive” in each case. The max response in assay [3] is -16.2% and -15.3%.

`COc1ccc(C(=O)/C(Br)=C\C(=O)O)cc1`: the Potency in assay [1] is 38.9 µM (active); in [3], 34.7 µM (active); in [11], 34.7 µM (active); in assay [13], 13.8 µM (active); in assay [14], 30.9 µM (active); in assay [15] it was 13.8 µM (active). Also, the Potency in assay [9] was 38.9 µM (active). Besides, the Potency result in [2], in assay [12], in [5], in [6], in assay [7] and in assay [16] was “inactive” throughout. Further, the Potency result in [17], in assay [18] and in assay [19] was “inactive” in each case.

`CC1(C)CCC(C)(C)c2cc(C(=O)Nc3ccc(C(=O)O)cc3)ccc21`: the Potency result in [1], in assay [2], in assay [4], in [6], in assay [8] and in [9] was “inactive” each time. Further, the Potency result in [10], in [16], in assay [18] and in assay [19] was “inactive” each time. Moreover, the max response in [3] is -14.6%.
